Nrf2 inh = Nrf2 qHTS screen for inhibitors | actives 2.1% (n = 360,000) | A549 ARE-Fluc reporter, luciferase luminescence, 18-24 h | Potency, µM (doses to about 46 µM), for the others: at the top dose activity change, negative = inhibition, most hits filed as inhibitors; further: potency means the concentration at half of the fitted maximal effect; on the % scale 0 is the no-effect control and ±100 the full control effect; nearly all actives have a fitted effect of over 60% in size
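Cells were seeded and rested 2 h, then exposed to compounds for 18-24 h. CellTiter-Fluor was read first as a viability measure. BugLite was added 15 min before the final luminescent read of ARE-luciferase activity in A549 cells.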
Nrf2 activator = qHTS of Nrf2 Activators. AREc32 ARE-luciferase reporter (MCF7-derived line), luminescence, 24 h. Potency, µM (top dose mostly 46.1 µM), for the others: top-dose activation, most hits filed as activators. actives 0.31% (n = 410,000); further: potency means the concentration at half of the fitted maximal effect; % of control where 0% means no effect; nearly all actives have a fitted effect of over 65% in size
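AREc32 cells carrying an ARE-driven firefly luciferase reporter were seeded at 1000 cells/well in OPTI-MEM with 5% FBS, then exposed to compound for 24 hr at 37 deg C. Luminescence was read with Steady-Glo after 30 min at RT.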
miR-21 reporter = qHTS Assay for Modulators of miRNAs and/orActivators of miR-21; HeLa miR-21 FLuc reporter, luciferase, 48 h; 340,000 tested, under 10 active; Potency, µM (doses to about 38.3 µM), without a hit: top-dose activity change, positive = activation, hits mostly activators;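 further: % of control where 0% means no effect; miR-21 action dims this reporter so a rising signal means less miR-21 action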
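Using DMEM plus 10% FBS, HeLa miR-21-FLuc cells are incubated with test compounds (final up to about 40uM) for 48 hours; firefly luciferase signal is then imaged following reagent-mediated lysis.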
A549 viability = Nrf2 qHTS screen for inhibitors: counterscreen for cytotoxicity; A549 ARE-Fluc cells, CellTiter-Fluor viability, 18-24 h; Potency, µM (series often up to 46 µM), for inactives: top-dose activity change, negative = cytotoxicity, actives largely listed as inhibitors; AID 504648, 2011; actives 0.16% (n = 390,000); further: potency means the concentration at half of the fitted maximal effect; on the % scale 0 is the no-effect control and ±100 the full control effect
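A549 ARE_Fluc cells in 5% FBS OPTI-MEM were exposed to compounds in concentration-response for 18-24 h at 37 deg C. Viability was read by CellTiter-Fluor fluorescence (Ex 405/Em 525) after 30 min, before the luciferase read.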
ClpP mod = qHTS Assay for Activators of ClpP; ATP-dependent Clp protease proteolytic subunit (Bacillus subtilis (strain 168)), P80244; purified B. subtilis ClpP, FRET peptide cleavage, 20 min; Potency, µM (doses to about 57.5 µM), inactives show at the highest dose activity change, negative = active; actives 1.9% (n = 340,000); active means well fitted falling curve with a large enough effect; inconclusive means small, poorly fitted or top-dose-only effect; inactive means no such curve, though single readings can be large or run the other way; further: potency means the concentration at half of the fitted maximal effect; the source files actives as falling curves though it sought activators and does not explain the sign; nearly all actives have a fitted effect of over 65% in size
Target sequence (P80244 whole entry, looked up): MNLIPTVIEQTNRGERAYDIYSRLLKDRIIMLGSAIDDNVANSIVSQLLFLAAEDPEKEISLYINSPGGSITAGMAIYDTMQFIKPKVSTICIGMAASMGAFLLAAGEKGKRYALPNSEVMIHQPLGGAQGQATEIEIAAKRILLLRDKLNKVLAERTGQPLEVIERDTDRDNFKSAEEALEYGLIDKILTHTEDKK
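Buffer: 100 mM Tris/HCl pH8, 100 mM KCl, 0.05% low protease BSA, 2.5% glycerol, 0.01% Tween-20. ClpP 10 microg/mL final; 20 min RT; delta FRET normalized to ADEP and DMSO controls.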
IL-2 act = qHTS of IL-2 Activators; IL-2 activation reporter assay, cell-based qHTS; stimulated with anti-CD3/CD4/CD28 beads; in transgenic mouse T cells; activation, % (series mostly up to about 46 µM); actives 0.065% (n = 360,000); AID 652025, 2013; in the data active means activation above about 50%; inconclusive means mostly about 30% to 49%; further: 0% is about no effect
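Quantitative HTS in unstimulated transgenic mouse T cells, with memory T cells as non-tolerant control and PMA/ionomycin as tolerance-bypass control. Compound pretreatment lasted 60 minutes before 18 h bead stimulation; EGFP/DsRed fluorescence read.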
Numbers without * were called inactive; ? = inconclusive; · = not tested or not shown; [ ] = another dose, or the depositor's remark. Most compounds without a hit are left out; they make up all but 3.7% or so of the library. Unless noted, the call rests on the fitted dose curve; in most records, active means well fitted curve in the direction sought with a large enough effect; inconclusive means small, poorly fitted or top-dose-only effect, or another doubt; inactive means no such curve, though single readings can be large; an effect the other way counts as inactive or inconclusive.

SMILES	Nrf2 inh	Nrf2 activator	miR-21 reporter	A549 viability	ClpP mod	IL-2 act
CCOc1ccc(S(=O)(=O)Nc2ccccn2)c2ccccc12	-12%	0%	-3%	-4%	35µM*	-1
CSc1ccc(CN2CCN(C(=O)CC(C)C)CC2)cc1	26µM*	-1%	7%	0%	·	-2
COc1ccc(N2CCN(C(=O)CCc3c(C)nc4cc(-c5cccc(F)c5)nn4c3C)CC2)cc1	?	1%	27%	14%	-29%	·
COc1ccc(-c2cn(-c3ccccc3)c3[n+]2CCS3)cc1	2.6µM*	2%	?	-12%	1%	-5
COC(=O)c1ccc(COc2ccc3c4c(c(=O)oc3c2)CCC4)o1	14%	0%	2%	2%	3.2µM*	2
O=C(Nc1ccccc1N1CCCC1)c1ccc([N+](=O)[O-])o1	16µM*	?	8%	?	-1%	-2
O=c1[nH]cnc2n[nH]nc12	·	·	·	·	-2%	·
COc1ccc(CCNC(=O)COc2ccc(S(=O)(=O)NCC(C)C)cc2Cl)cc1OC	21µM*	-1%	-2%	-15%	-1%	-1
O=C(CNC(=O)C1CCCC1)OC(C(=O)Nc1cc(C(F)(F)F)ccc1Cl)c1ccccc1 (stereo not drawn)	-12%	·	·	9%	·	·
N#Cc1c(N)c(C#N)c(-c2ccc3c(c2)OCO3)c2c1CCCC2	-21%	0%	-6%	0%	32µM*	1
CC(C)N(C(=O)[C@H]1C[C@H](CC(=O)NCCC2=CCCCC2)C(=O)N2CCc3c([nH]c4ccc(Cl)cc34)[C@]12C)C(C)C	21µM*	0%	·	?	-17%	-1
Cc1cccc(-c2nc3cc(NC(=O)COc4ccccc4F)ccc3o2)c1	8%	0%	-27%	-22%	4%	·
Cc1cc(-c2ccc(C(C)C)c(S(=O)(=O)N3CCOc4ccccc43)c2)on1	21µM*	1%	17%	9%	-2%	-2
C[C@]12c3[nH]c4ccccc4c3CCN1C(=O)C(CC(=O)NCC13CC4CC(CC(C4)C1)C3)C[C@@H]2C(=O)N1CCCCC1 (stereo partly drawn)	16µM*	-1%	·	-13%	-2%	-1
O=C(Nc1ccc2c(c1)CCCN2C(=O)c1cccs1)c1ccc(F)c(F)c1	·	0%	29%	-7%	1%	·
CSc1nc(N)nc(SCC(=O)Nc2ccc(Cl)cc2)c1C#N	15µM*	17%	9%	?	-7%	-1
Cn1c(/C=C/c2ccc([N+](=O)[O-])o2)nc2ccccc2c1=O	21µM*	?	?	?	-3%	18
O=C(Nc1ccc2ccccc2n1)c1ccccc1Br	?	11µM*	-35%	0%	·	0
C=CCSc1nnc(-c2cc3c(-c4ccccc4)nn(C)c3s2)n1C	·	2%	0%	-2%	28µM*	0
Cc1ccc(S(=O)(=O)Nc2cccc3cccnc23)c([N+](=O)[O-])c1	10µM*	-3%	?	?	0%	0
CCn1c(=O)c2ccccc2n(Cc2cccc([N+](=O)[O-])c2)c1=O	-12%	-1%	-2%	1%	·	0
COC(=O)c1cc2oc3ccccc3c2n1CC(=O)Nc1ccc(F)c(Cl)c1	-2%	4%	-4%	1%	4%	·
CC12CCC(=O)C=C1CCC1C2C(O)CC2(C)C1CCC21OCC1=O (stereo not drawn)	?	0%	·	-8%	·	0
Cn1nc(-c2ccc(C(=O)Nc3cccc(Cl)c3)cc2)c2ccccc2c1=O	6.5µM*	0%	-5%	-21%	-18%	-4
Cc1cccc(-c2cc(C(=O)NCc3ccccn3)c3ccccc3n2)c1	21%	5%	-2%	-2%	-1%	0
SMILES	Nrf2 inh	Nrf2 activator	miR-21 reporter	A549 viability	ClpP mod	IL-2 act
COc1ccc(CCNC(=O)c2cccc(-n3cnc4cccnc43)c2C)cc1OC	-18%	2%	23%	15%	-4%	·
CCN(CC)c1ccc2c(C)c(CO)c(=O)oc2c1	4%	-1%[9.22 µM]	-37%	6%	·	-1
COc1ccc(/C=C2\N=C(c3ccc(C)cc3)OC2=O)cc1	1%	0%	-1%	-1%	25µM*	13
CC(C)Cn1c(/C=N/Nc2nc3ccccc3[nH]2)nc2ccccc21	7.3µM*	0%	-13%	-4%	-7%	0
COc1ccc(OC)c(-n2c(SCC(=O)NCC3CCCO3)nc3ccccc3c2=O)c1 (stereo not drawn)	-10%	0%	·	-13%	-1%	1
Nc1nc(SCc2ccccc2Cl)nc2nc3c(cc12)CCCC3	-20%	-1%	-7%	3%	?	-2
CC(C)CN1C(=O)C(=O)N(CC(=O)Nc2cc(Cl)ccc2Oc2ccccc2)C1=O	23µM*	3%	-8%	?	·	7
CCC(=O)C1=C(c2cccc([N+](=O)[O-])c2)N(C(=O)CC)n2c(nnc2-c2ccccc2)S1	·	3%	-1%	6%	2%	·
CCc1ccc(/C=C2\Oc3ccc(C(=O)OC)cc3C2=O)cc1	?	0%	-8%	-3%	-9%	-2
CCOc1ccc(NC(=O)C(C)Sc2nnc3cc(C)c4ccccc4n23)cc1 (stereo not drawn)	-20%	-1%	-20%	-13%	-1%	·
COc1ccc(NC(=O)c2ccc(COCC(F)(F)C(F)F)cc2)cc1OC	-22%	0%	-3%	-5%	1%	-1
Cc1cc(NC(=O)c2cc(-c3ccc(C)c(C)c3)nc3ccccc23)no1	21%	8%	-3%	-9%	13µM*	0
COCCn1c(SCC(=O)Nc2ccc(NC(=O)c3ccco3)c(OC)c2)nc2ccccc2c1=O	?	0%	-7%	3%	-65%	-1
Cc1ccc(Cn2ccc(NC(=O)CCSc3nc(-c4ccco4)cc(C(F)(F)F)n3)n2)cc1	?	0%	13%	-23%	-3%	0
Nc1nc(CSC(=S)N2CCN(c3ccccc3)CC2)nc(Nc2ccccc2)n1	16µM*	3%	3%	-7%	?	-4
O=C1C(C=NCCN2CCOCC2)=C(O)c2ccccc21	?	11%	-67%	-2%	28µM*	2
CCOc1cccc(-c2cc(=O)[nH][nH]2)c1	2%	?	0%	0%	14µM*	-3
O=C(N/N=C/c1ccc[nH]1)c1ccccc1OCc1ccc(F)cc1	47%	1%	-6%	1%	·	1
CCc1nnc2c3ccccc3nc(Nc3ccccc3OC)n12	7%	1%	4%	1%	?	·
CCSc1nnc(NC(=O)C(C(F)(F)F)C(F)(F)F)s1	-11%	?	0%	0%	1%	-4
